# Reference: the supplement of paper PMC11537057
# Where a name gives a salt, the structure may show the parent alone. ± gives the standard deviation of the averaged measurements. Whole data set: some 1,700 compounds, median “cell number in HSV-1-infected wells relative to infected DMSO wells (H2B-RFP signal)” near 100, cut for the highest 2% near 140. What follows is part of a selection rich in the highest values, with near analogues and random picks from the rest.
# Test system: A549 infected with HSV-1
# Experiment: cell number in HSV-1-infected wells relative to infected DMSO wells (H2B-RFP signal); higher = more surviving cells (uninfected or antiviral-protected wells give about 200%; low = toxicity)
# Conditions: 10 µM; 48 h; MOI: 0.1
# Experimental: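 Selleck FDA-approved library (L1300) screened in duplicate at 10 µM on A549 H2B-mRuby cells in 384-well plates, infected with HSV-1 strain 17 YFP-ICP4 at MOI 0.1 one hour before drug addition. Imaged after 2 days at 37°C. Cell growth (H2B-RFP) and infection (ICP4-YFP) are expressed as % of DMSO-treated wells. Hits: growth >90% and infection <20% of DMSO.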
row,SMILES,cell number in HSV-1-infected wells [%]
1,CCOc1cc(N)c(Cl)cc1C(=O)NCC1CN(Cc2ccc(F)cc2)CCO1 (configuration not stated) [Mosapride],92.8 ± 14
2,CCOc1cc(N)c(Cl)cc1C(=O)NCC1CN(Cc2ccc(F)cc2)CCO1 (configuration not stated) [Mosapride Citrate],89.7 ± 13
3,Cc1cccc(C)c1N(CC(=O)Nc1ccc(-c2ncon2)cc1)C(=O)C1CCS(=O)(=O)CC1 [Amenamevir],214 ± 5.9
4,O=C1CC[C@@H](C(=O)N2CSC[C@H]2C(=O)O)N1 [Pidotimod],82.1 ± 7.1
5,CCOc1ccc(Cc2cc([C@]34OC[C@](CO)(O3)[C@@H](O)[C@H](O)[C@H]4O)ccc2Cl)cc1 [Ertugliflozin],116 ± 8.7
6,O=C([O-])c1ccccc1.[Na+] [Sodium benzoate],83.2 ± 14
7,COC(=O)N(C)c1c(N)nc(-c2nn(Cc3ccccc3F)c3ncccc23)nc1N [Riociguat (BAY 63-2521)],108 ± 15
8,CCN1CCC[C@H]1CNC(=O)c1cc(S(N)(=O)=O)ccc1OC [Levosulpiride],94.939 ± 0.086
9,Cc1c(F)cc(C(=O)NC2CC2)cc1-c1ccc(C(=O)NCC(C)(C)C)cn1,145 ± 44
10,N[C@@H](CCC(=O)O)C(=O)[O-].[Na+] [L-Glutamic acid monosodium salt],94.5 ± 4.2
11,CC(C)CCCCC(=O)N[C@@H](CCN)C(=O)N[C@H](C(=O)N[C@@H](CCN)C(=O)N[C@H]1CCNC(=O)[C@H]([C@@H](C)O)NC(=O)[C@H](CCN)NC(=O)[C@H](CCN)NC(=O)[C@H](CC(C)C)NC(=O)[C@@H](Cc2ccccc2)NC(=O)[C@H](CCN)NC1=O)[C@@H](C)O [Polymyxin B sulphate],132 ± 31
12,O=C(NCC(O)CO)c1c(I)c(C(=O)NCC(O)CO)c(I)c(N(CCO)C(=O)CO)c1I (configuration not stated) [Ioversol],146 ± 6.8
13,COCC(=O)Nc1c(I)c(C(=O)NCC(O)CO)c(I)c(C(=O)N(C)CC(O)CO)c1I (configuration not stated) [Iopromide],111 ± 26
14,CC(=O)N(CC(O)CN(C(C)=O)c1c(I)c(C(=O)NCC(O)CO)c(I)c(C(=O)NCC(O)CO)c1I)c1c(I)c(C(=O)NCC(O)CO)c(I)c(C(=O)NCC(O)CO)c1I (configuration not stated) [Iodixanol],79.6 ± 3
15,CC(=O)Oc1ccc(C(c2ccc(OC(C)=O)cc2)c2ccccn2)cc1 [Bisacodyl],87.8 ± 16
16,CC[C@H](C)[C@@H]1NC(=O)[C@H](CCCNC(=N)N)NC(=O)[C@H](CC(=O)O)NC(=O)[C@H](CCSC)NC(=O)[C@H](CCCNC(=N)N)NC(=O)CNC(=O)CNC(=O)[C@H](Cc2ccccc2)NC(=O)[C@@H](NC(=O)[C@H](CO)NC(=O)[C@H](CO)NC(=O)[C@H](CCCNC(=N)N)NC(=O)[C@H](CCCNC(=N)N)NC(=O)[C@H](CC(C)C)NC(=O)[C@@H](N)CO)CSSC[C@@H](C(=O)N[C@@H](CC(N)=O)C(=O)N[C@@H](CO)C(=O)N[C@@H](Cc2ccccc2)C(=O)N[C@@H](CCCNC(=N)N)C(=O)N[C@@H](Cc2ccc(O)cc2)C(=O)O)NC(=O)CNC(=O)[C@H](CC(C)C)NC(=O)CNC(=O)[C@H](CO)NC(=O)[C@H](CCC(N)=O)NC(=O)[C@H](C)NC(=O)CNC1=O [Carperitide Acetate],131 ± 1.4
17,O=C(O)CCCC[C@@H]1CCSS1 (racemic) [Thioctic acid],134 ± 60
18,CNC(=O)c1ccc(N2C(=S)N(c3ccc(C#N)c(C(F)(F)F)c3)C(=O)C2(C)C)cc1F [Enzalutamide (MDV3100)],95.9 ± 2.1
19,CC1(C)NC(=O)N(c2ccc([N+](=O)[O-])c(C(F)(F)F)c2)C1=O [Nilutamide],150 ± 36
20,CC(C)C(=O)Nc1ccc([N+](=O)[O-])c(C(F)(F)F)c1 [Flutamide],110 ± 2.2
21,OC1CC2CCC(C1)N2 (configuration not stated) [Nortropine Hydrochloride],105 ± 10

row,SMILES,cell number in HSV-1-infected wells [%]
1,COC(=O)C1=C(C)NC(C)=C(C(=O)OC2CCCN(Cc3ccccc3)C2)C1c1cccc([N+](=O)[O-])c1 (configuration not stated) [Benidipine HCl],85.5 ± 9.3
2,CCC[C@@H]1C[C@@H](C(=O)N[C@@H]([C@H]2O[C@H](SC)[C@H](O)[C@@H](O)[C@H]2O)[C@H](C)Cl)N(C)C1 [Clindamycin],88 ± 4
3,CCC[C@@H]1C[C@@H](C(=O)N[C@@H]([C@H]2O[C@H](SC)[C@H](O)[C@@H](O)[C@H]2O)[C@@H](C)O)N(C)C1 [Lincomycin HCl],133 ± 16
4,CCC[C@@H]1C[C@@H](C(=O)N[C@@H]([C@H]2O[C@H](SC)[C@H](O)[C@@H](O)[C@H]2O)[C@@H](C)O)N(C)C1 [Lincomycin Hydrochloride Monohydrate],150 ± 39
5,CCC[C@@H]1C[C@@H](C(=O)N[C@@H]([C@H]2O[C@H](SC)[C@H](OP(=O)(O)O)[C@@H](O)[C@H]2O)[C@H](C)Cl)N(C)C1 [Clindamycin Phosphate],101 ± 12
6,CCC[C@@H]1C[C@@H](C(=O)N[C@@H]([C@H]2O[C@H](SC)[C@H](O)[C@@H](O)[C@H]2O)[C@H](C)Cl)N(C)C1 [Clindamycin HCl],99.4 ± 5.8
7,CCOc1cc2ncc(C#N)c(Nc3ccc(OCc4ccccn4)c(Cl)c3)c2cc1NC(=O)/C=C/CN(C)C [Neratinib (HKI-272)],63.62 ± 0.22
8,CC(C)(Oc1ccc(Cl)cc1)C(=O)OCCOC(=O)c1cccnc1 [Etofibrate],129 ± 12
9,OCc1cc([C@@H](O)CNCCCCCCOCCOCc2c(Cl)cccc2Cl)ccc1O [Vilanterol Trifenate],25.9 ± 8.8
10,N[C@@H](Cc1ccc(N(CCCl)CCCl)cc1)C(=O)O [Melphalan],72.2 ± 27
11,CCOc1ccccc1OCCN[C@H](C)Cc1ccc(OC)c(S(N)(=O)=O)c1 [Tamsulosin hydrochloride],132 ± 8.6
12,COc1ccc2c(c1)[C@]13CCCC[C@@H]1[C@H](C2)N(C)CC3 [Dextromethorphan hydrobromide hydrate],146 ± 7.2
13,Cc1ccc2c(c1)[C@]13CCCC[C@@H]1[C@H](C2)N(C)CC3 [Dimemorfan phosphate],127 ± 24
14,C=C1/C(=C\C=C2/CCC[C@]3(C)[C@@H]([C@H](C)/C=C/[C@H](C)C(C)C)CC[C@@H]23)C[C@@H](O)C[C@@H]1O [Doxercalciferol],100 ± 23
15,Nc1cc(C(Cl)=C(Cl)Cl)c(S(N)(=O)=O)cc1S(N)(=O)=O [Clorsulon],114 ± 7.9
16,CCc1c(C)[nH]c2c1C(=O)C(CN1CCOCC1)CC2 (configuration not stated) [Molindone hydrochloride],93 ± 20
17,CO/N=C(\C(=O)N[C@@H]1C(=O)N2C(C(=O)O)=CCS[C@H]12)c1csc(N)n1 [Ceftizoxime],136 ± 15
18,COc1ccccc1OCC(O)COC(N)=O (configuration not stated) [Methocarbamol],115 ± 1.9
19,Cl.NCCCC[C@H](N)C(=O)O [L-Lysine hydrochloride],123.8 ± 0.98
20,CC(=O)O[C@]1(C(C)=O)CC[C@H]2[C@@H]3C=C(Cl)C4=CC(=O)[C@@H]5C[C@@H]5[C@]4(C)[C@H]3CC[C@@]21C [Cyproterone Acetate],118 ± 11
21,CC(=O)O[C@]1(C(C)=O)CC[C@H]2[C@@H]3C=C(C)C4=CC(=O)CC[C@]4(C)[C@H]3CC[C@@]21C [Megestrol Acetate],112 ± 9.4

row,SMILES,cell number in HSV-1-infected wells [%]
1,CC(=O)O[C@]1(C(C)=O)CC[C@H]2[C@@H]3C=C(Cl)C4=CC(=O)CC[C@]4(C)[C@H]3CC[C@@]21C [Chlormadinone acetate],148 ± 5.6
2,CN1CCN(c2ccc(C(=O)Nc3n[nH]c4ccc(Cc5cc(F)cc(F)c5)cc34)c(NC3CCOCC3)c2)CC1 [Entrectinib (RXDX-101)],18 ± 8.2
3,CCC/N=C1\S/C(=C\c2ccc(OC[C@H](O)CO)c(Cl)c2)C(=O)N1c1ccccc1C [Ponesimod],17.2 ± 12
4,CC(OC(=O)OC1CCCCC1)OC(=O)C1=C(CSc2nnnn2CCN(C)C)CS[C@@H]2[C@H](NC(=O)Cc3csc(N)n3)C(=O)N12 (some centres not stated) [Cefotiam Hexetil Hydrochloride],76.7 ± 3.4
5,CC(C)(CO)[C@@H](O)C(=O)NCCCO [D panthenol],121 ± 46
6,COc1c(N2C[C@@H]3CCCN[C@@H]3C2)c(F)cc2c(=O)c(C(=O)O)cn(C3CC3)c12 [Moxifloxacin],145 ± 32
7,COc1c(N2CCNC(C)C2)c(F)cc2c(=O)c(C(=O)O)cn(C3CC3)c12 (configuration not stated) [Gatifloxacin],108 ± 17
8,COc1c(N2C[C@@H]3CCCN[C@@H]3C2)c(F)cc2c(=O)c(C(=O)O)cn(C3CC3)c12 [Moxifloxacin HCl],87.9 ± 22
9,CNC1CCCN(c2c(F)cc3c(=O)c(C(=O)O)cn(C4CC4)c3c2OC)C1 (configuration not stated) [Balofloxacin],117 ± 1.2
10,CCCN1CCCC[C@H]1C(=O)Nc1c(C)cccc1C [Ropivacaine HCl],87.6 ± 6.9
11,CCCN1CCCC[C@H]1C(=O)Nc1c(C)cccc1C [Ropivacaine],115 ± 7.2
12,[Cl][Mn][Cl] [Manganese chloride],109 ± 4.5
13,CCOc1ccc(Cc2cc([C@@H]3O[C@H](SC)[C@@H](O)[C@H](O)[C@H]3O)ccc2Cl)cc1 [Sotagliflozin (LX4211)],61.71 ± 0.063
14,COc1cc2c(cc1OC)[C@H]1C[C@@H](OC(=O)[C@@H](N)C(C)C)[C@H](CC(C)C)CN1CC2 [Valbenazine tosylate],134 ± 41
15,CCn1cc(C(=O)O)c(=O)c2cc(F)c(N3CCNCC3)cc21 [Norfloxacin],97.4 ± 27
16,CN1CCN(c2cc3c(cc2F)c(=O)c(C(=O)O)cn3-c2ccc(F)cc2)CC1 [Difloxacin HCl],129 ± 16
17,CN1C[C@@H]2C[C@H]1CN2c1cc2c(cc1F)c(=O)c(C(=O)O)cn2C1CC1 [Danofloxacin Mesylate],110.8 ± 1.1
18,O=C(O)c1cn(C2CC2)c2cc(N3CCNCC3)c(F)cc2c1=O [Ciprofloxacin hydrochloride hydrate],139 ± 2.3
19,O=C(O)c1cn(-c2ccc(F)cc2)c2cc(N3CCNCC3)c(F)cc2c1=O [Sarafloxacin HCl],151 ± 7.2
20,CCN1CCN(c2cc3c(cc2F)c(=O)c(C(=O)O)cn3C2CC2)CC1 [Enrofloxacin],147 ± 8.9
